The record followed here is a collection of fitness landscapes (doi:10.1126/science.1257360).

B1: PhoQ; a variant is named by its letters at X, in order, P23837 (parent)
chain: MKKLLRLFFPLSLRVRFLLATAAVVLVLSLAYGMVALIGYSVSFDKTTFRLLRGESNLFYTLAKWENNKLHVELPENIDKQSPTMTLIYDENGQLLWAQRDVPWLMKMIQPDWLKSNGFHEIEADVNDTSLLLSGDHSIQQQLQEVREDDDDAEMTHSVAVNVYPATSRMPKLTIVVVDTIPVELKSSYMVWSWFIYVLSANLLLVIPLLWVAAWWSLRPIEALAKEVRELEEHNRELLNPATTRELTSLVRNLNRLLKSERERYDKYRTTLTDLTHSLKTPLXXLQXXLRSLRSEKMSVSDAEPVMLEQISRISQQIGYYLHRASMRGGTLLSRELHPVAPLLDNLTSALNKVYQRKGVNISLDISPEISFVGEQNDFVEVMGNVLDNACKYCLEFVEISARQTDEHLYIVVEDDGPGIPLSKREVIFDRGQRVDTLRPGQGVGLAVAREITEQYEGKIVAGESMLGGARMEVIFGRQHSAPKDE

Over roughly 140,000 sequences, “enrichment ratio after two sorts for PhoP signalling” has its median near 0; the highest 2% begin near 11. The sample holds the highest values, similar sequences and a random draw of the others, so the mix is not that of the screen. Bounds are passed on as bounds.

In the assay the parent is B1. The assay is described as follows: enrichment ratio after two sorts for PhoP signalling (ratio (wild type AVST 3.29)); higher = more functional. The note with it: with PhoP (E. coli).
For MYCI, the enrichment ratio was no more than 0.25. As to LDCF, the enrichment ratio is no more than 0.25. Take DHSM: the enrichment ratio was no more than 0.25. Take GYII: the enrichment ratio turned out to be 0.285.

Consider GGII, for which the enrichment ratio came to 1.19.

For the variant GCII, the enrichment ratio is 18.2. For the variant YTII, the enrichment ratio is no more than 0.25. For the variant GTII, the enrichment ratio is 13.8.

In the case of GNII, the enrichment ratio came to 8.44.

On to TMPM, for which the enrichment ratio was no more than 0.25. With TMAM, the enrichment ratio is 26.9. As to HAAK, the enrichment ratio was no more than 0.25. The figure for TMNM is 35; for TMIM it is no more than 0.25. To KMNM belongs no more than 0.25; to DMAN, no more than 0.25. For the variant TMAK, the enrichment ratio stood at 16.1.

As for NMAK, the enrichment ratio is no more than 0.25.

In the case of KMAN, the enrichment ratio was no more than 0.25.

Turning to TMAN, the enrichment ratio was found to be 18.9. Regarding KMAM, the enrichment ratio is no more than 0.25. Regarding HYTR, the enrichment ratio was no more than 0.25. LWGW: the enrichment ratio is no more than 0.25.

As to NTYY, the enrichment ratio is no more than 0.25. To YIFC belongs no more than 0.25.

Consider CVCM, for which the enrichment ratio was no more than 0.25. The figure for TMWM is no more than 0.25; for TMGM it is 3.21.

As for TMTM, the enrichment ratio turned out to be 17.1. On to TWYG, for which the enrichment ratio is no more than 0.25. With FFFF, the enrichment ratio is no more than 0.25. With FFGF, the enrichment ratio is no more than 0.25. On to QGGF, for which the enrichment ratio turned out to be 18.4. As to QPGF, the enrichment ratio was no more than 0.25. As to QIGF, the enrichment ratio turned out to be 12.5. Turning to QIHF, the enrichment ratio was no more than 0.25. For QGFA, the enrichment ratio turned out to be 1.27.

For QEGF, the enrichment ratio was no more than 0.25. Regarding QGFF, the enrichment ratio was 13.9. The figure for LRWS is no more than 0.25; for ITEW it is no more than 0.25; for ELKD it is no more than 0.25. As for HCGH, the enrichment ratio was no more than 0.25. As for NAPY, the enrichment ratio is no more than 0.25. As to CIFA, the enrichment ratio was no more than 0.25. With CIWI, the enrichment ratio is no more than 0.25. To CITI belongs no more than 0.25; to CITA, 12.4; to CIMV, 12.9.

As to CICV, the enrichment ratio turned out to be 0.57.

As to TNDF, the enrichment ratio is no more than 0.25. Regarding YDRL, the enrichment ratio is no more than 0.25. To VIWT belongs no more than 0.25; to WDYR, no more than 0.25. For GTGM, the enrichment ratio was 6.32. Take GDCG: the enrichment ratio is no more than 0.25.

On to RIRE, for which the enrichment ratio was no more than 0.25. With QTGD, the enrichment ratio was no more than 0.25. Turning to QTGM, the enrichment ratio came to 12. Turning to QTNS, the enrichment ratio was found to be 0.432. Turning to QEYL, the enrichment ratio was determined as 1.39. As to QTNL, the enrichment ratio was determined as 10.8. QGDH: the enrichment ratio was no more than 0.25.

Regarding QTNY, the enrichment ratio was determined as 17.5. As for KSYL, the enrichment ratio was no more than 0.25.

Regarding QTDS, the enrichment ratio came out at 8.33.

For the variant QTDH, the enrichment ratio is 29.3. On to QSYL, for which the enrichment ratio is 13.9.

On to QTPM, for which the enrichment ratio is no more than 0.25. For the variant DLEK, the enrichment ratio was no more than 0.25. As for IPTS, the enrichment ratio was no more than 0.25. In the case of VIYV, the enrichment ratio is no more than 0.25. On to KMFH, for which the enrichment ratio was no more than 0.25. As to KSEQ, the enrichment ratio was no more than 0.25. For TVLM, the enrichment ratio stood at 0.847. As for KYWW, the enrichment ratio is no more than 0.25. Regarding KESK, the enrichment ratio is no more than 0.25. KVEK: the enrichment ratio was no more than 0.25. On to KTHS, for which the enrichment ratio is 0.436.

Consider VEPK, for which the enrichment ratio is no more than 0.25. For FDYL, the enrichment ratio was no more than 0.25.

For QTRL, the enrichment ratio was no more than 0.25.

Regarding QGYL, the enrichment ratio was determined as 9.62. In the case of QTYL, the enrichment ratio was found to be 12.8. QTYI: the enrichment ratio turned out to be 12.9. For QGWL, the enrichment ratio is 2.29.

Take QTHF: the enrichment ratio is 3.14.

On to QTWL, for which the enrichment ratio was 21.9. For QTPA, the enrichment ratio was no more than 0.25. Turning to PSTY, the enrichment ratio is no more than 0.25. To DPTW belongs no more than 0.25.

As for RMLN, the enrichment ratio is no more than 0.25. HIRM: the enrichment ratio was no more than 0.25. As to WLCT, the enrichment ratio is no more than 0.25. Turning to SRCT, the enrichment ratio was no more than 0.25. For PLCT, the enrichment ratio was no more than 0.25. The figure for KYCT is no more than 0.25. To SECT belongs 24.6; to IACT, no more than 0.25. As to SACT, the enrichment ratio came to 14. To TECT belongs 5.22; to SLCT, 19.2; to HEHS, no more than 0.25.

As for NPLN, the enrichment ratio is no more than 0.25. Turning to KDNG, the enrichment ratio is no more than 0.25.

In the case of TGQY, the enrichment ratio is 5.59. On to SYEM, for which the enrichment ratio is no more than 0.25. The figure for LFDK is no more than 0.25; for LFMM it is no more than 0.25. Consider YGQR, for which the enrichment ratio was no more than 0.25.

Turning to GEGD, the enrichment ratio is no more than 0.25. The figure for GETT is 16.2; for GNTT it is 2.98. To GENY belongs no more than 0.25. In the case of GEAA, the enrichment ratio was 11.4. For GEYT, the enrichment ratio is 0.289. GEYI: the enrichment ratio is no more than 0.25. GEAY: the enrichment ratio is 23.4.

As to GELT, the enrichment ratio is 11.2.

Regarding GEAT, the enrichment ratio amounted to 14.1. In the case of GETA, the enrichment ratio was no more than 0.25.

Regarding GEAS, the enrichment ratio is 9.56. In the case of MCVP, the enrichment ratio was no more than 0.25.

Take LYDV: the enrichment ratio is no more than 0.25. For WERP, the enrichment ratio was no more than 0.25. On to FGLD, for which the enrichment ratio is no more than 0.25. To WHSD belongs no more than 0.25.

Take PARG: the enrichment ratio was no more than 0.25.

In the case of SKNV, the enrichment ratio is no more than 0.25. The figure for KDFC is no more than 0.25; for TTTG it is 7.1. In the case of ATMG, the enrichment ratio stood at 16.2. Regarding ATTG, the enrichment ratio was 12.

For ATIV, the enrichment ratio was found to be 8.37.

For the variant ATCG, the enrichment ratio amounted to 16.1. Take AICG: the enrichment ratio was 8.42.

Consider ATMV, for which the enrichment ratio was determined as 9.43. Consider YTTG, for which the enrichment ratio is no more than 0.25. For the variant ATCV, the enrichment ratio is 15.4. Regarding ATVG, the enrichment ratio is 6.86. For the variant ATPI, the enrichment ratio came out at 8.1. In the case of ITCG, the enrichment ratio was no more than 0.25.

Take HMVR: the enrichment ratio is no more than 0.25. Turning to PPPT, the enrichment ratio was no more than 0.25. Regarding HYAC, the enrichment ratio was no more than 0.25. On to MRCY, for which the enrichment ratio is no more than 0.25. On to ALEK, for which the enrichment ratio is no more than 0.25.

For QMAV, the enrichment ratio is no more than 0.25. The figure for HMTD is no more than 0.25; for LMTS it is 0.708; for YCYV it is no more than 0.25.

For SCYS, the enrichment ratio was found to be 0.535. To QMGG belongs no more than 0.25; to LLQC, no more than 0.25; to ATMW, 26.9. For ATHW, the enrichment ratio was no more than 0.25. ATCK: the enrichment ratio was 3.27.

As to ATCI, the enrichment ratio came to 12.5. As to ATCL, the enrichment ratio was found to be 18.6. Take ATMD: the enrichment ratio turned out to be 27.9. Regarding ATYD, the enrichment ratio was no more than 0.25. The figure for ATPW is no more than 0.25. For ATGD, the enrichment ratio was no more than 0.25.

For the variant ATNL, the enrichment ratio was determined as 5.25.

In the case of ATCA, the enrichment ratio stood at 5.9. For ATPL, the enrichment ratio amounted to 5.31. As to WGSP, the enrichment ratio is no more than 0.25.

In the case of HYYD, the enrichment ratio is no more than 0.25.

As for WSIS, the enrichment ratio is no more than 0.25.

With ITGG, the enrichment ratio is no more than 0.25.

With MSAK, the enrichment ratio was no more than 0.25. As for EGWA, the enrichment ratio is no more than 0.25. Consider DSML, for which the enrichment ratio is no more than 0.25. In the case of IFTF, the enrichment ratio is no more than 0.25.

In the case of PWYL, the enrichment ratio was no more than 0.25. In the case of YTCW, the enrichment ratio is no more than 0.25.

Consider ATCW, for which the enrichment ratio amounted to 11.3. As for ADCW, the enrichment ratio is no more than 0.25.

Consider HMKN, for which the enrichment ratio is no more than 0.25.

With NKTY, the enrichment ratio was no more than 0.25. To AIAY belongs 6.61; to AKAY, 13.6; to AQYI, no more than 0.25. To ANYI belongs no more than 0.25; to AQAY, 15.2. As for NQAY, the enrichment ratio was no more than 0.25. Take AHAY: the enrichment ratio was found to be 1.08. Consider ANAY, for which the enrichment ratio was 36.4. As for ANNY, the enrichment ratio amounted to 6.43.

Turning to CPSL, the enrichment ratio is no more than 0.25. With QEVG, the enrichment ratio is no more than 0.25. As for FDGF, the enrichment ratio is no more than 0.25. With HSWS, the enrichment ratio is no more than 0.25.

Turning to NKSN, the enrichment ratio was no more than 0.25. As for WFED, the enrichment ratio is no more than 0.25.
